Holding throughout (test): DAPPL (digital affinity profiling via proximity ligation, sequencing); 10 mM Tris-HCl pH 7.5, 50 mM NaCl, 1 mM DTT, 4% glycerol, room temperature, 30 min; GST-TFs on glutathione beads, 16-mer random dsDNA library, 0.1% formaldehyde crosslink after washing; high values mean tight binding
Details in all cases: protein: recombinant; tags: N-terminal GST; dsDNA, one strand shown

The target of experiment [1] is T1, FLI1 (Homo sapiens, UniProt Q01543 1-452).
T1 sequence: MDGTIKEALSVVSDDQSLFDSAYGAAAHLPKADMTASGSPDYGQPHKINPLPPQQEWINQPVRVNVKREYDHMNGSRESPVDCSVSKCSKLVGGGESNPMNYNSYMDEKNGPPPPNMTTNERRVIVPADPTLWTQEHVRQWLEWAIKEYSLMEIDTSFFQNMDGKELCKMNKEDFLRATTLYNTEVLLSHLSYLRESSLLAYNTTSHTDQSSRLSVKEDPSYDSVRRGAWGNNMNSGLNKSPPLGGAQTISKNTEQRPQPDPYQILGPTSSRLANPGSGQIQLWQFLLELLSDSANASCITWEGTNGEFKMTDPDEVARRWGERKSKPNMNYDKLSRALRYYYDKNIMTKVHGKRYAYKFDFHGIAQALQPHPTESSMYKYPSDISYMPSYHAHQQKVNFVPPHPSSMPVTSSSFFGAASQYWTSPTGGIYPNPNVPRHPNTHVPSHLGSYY
An outline of the steps: (§1)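 Binding signal is defined as a hexamer's read frequency for one factor over its frequency for the tag-only sample. To obtain reads, GST-fused human transcription factors were expressed in yeast, captured on glutathione beads, barcoded with DNA and pooled with that sample. Pools met 200 nmole of a 16-mer random double-stranded DNA library in Tris/NaCl/DTT/glycerol buffer for 30 min at room temperature before washing, 0.1% formaldehyde crosslinking, proximity ligation (BsaI/T4 ligase, 1 h, 37 °C), PCR and Illumina NextSeq500 sequencing.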

Experiment [2] has as its target T2, ELK1 (Homo sapiens, UniProt P19419 1-428).
T2 sequence: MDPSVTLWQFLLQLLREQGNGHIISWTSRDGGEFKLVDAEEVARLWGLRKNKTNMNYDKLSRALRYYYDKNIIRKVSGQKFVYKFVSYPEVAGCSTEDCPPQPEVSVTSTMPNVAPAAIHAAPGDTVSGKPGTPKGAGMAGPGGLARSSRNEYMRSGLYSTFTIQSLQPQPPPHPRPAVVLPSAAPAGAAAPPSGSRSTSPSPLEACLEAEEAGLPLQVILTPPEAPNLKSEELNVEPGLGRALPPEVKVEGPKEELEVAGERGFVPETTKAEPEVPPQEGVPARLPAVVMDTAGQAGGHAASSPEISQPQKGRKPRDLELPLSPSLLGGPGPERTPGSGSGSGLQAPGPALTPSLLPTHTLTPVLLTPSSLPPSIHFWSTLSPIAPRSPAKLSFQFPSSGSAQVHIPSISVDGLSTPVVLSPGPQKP
In short, it runs like this:
as §1

Experiment [3] deals with T3, GABPA (Homo sapiens, UniProt Q06546 1-454).
T3 sequence: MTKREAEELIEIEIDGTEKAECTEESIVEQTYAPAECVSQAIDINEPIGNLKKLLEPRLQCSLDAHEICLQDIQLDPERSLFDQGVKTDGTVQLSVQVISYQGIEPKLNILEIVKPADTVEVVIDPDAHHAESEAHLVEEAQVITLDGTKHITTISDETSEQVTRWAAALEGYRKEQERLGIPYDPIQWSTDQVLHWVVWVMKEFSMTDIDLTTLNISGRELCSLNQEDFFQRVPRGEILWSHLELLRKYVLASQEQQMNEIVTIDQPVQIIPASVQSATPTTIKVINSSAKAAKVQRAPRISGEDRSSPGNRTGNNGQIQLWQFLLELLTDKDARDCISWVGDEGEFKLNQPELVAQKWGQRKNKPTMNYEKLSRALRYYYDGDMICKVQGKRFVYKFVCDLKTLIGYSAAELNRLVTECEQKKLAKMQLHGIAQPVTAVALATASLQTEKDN
An outline of the steps:
as §1

Experiment [4] concerns the target T4, ERG (Homo sapiens, UniProt P11308 1-479).
T4 sequence: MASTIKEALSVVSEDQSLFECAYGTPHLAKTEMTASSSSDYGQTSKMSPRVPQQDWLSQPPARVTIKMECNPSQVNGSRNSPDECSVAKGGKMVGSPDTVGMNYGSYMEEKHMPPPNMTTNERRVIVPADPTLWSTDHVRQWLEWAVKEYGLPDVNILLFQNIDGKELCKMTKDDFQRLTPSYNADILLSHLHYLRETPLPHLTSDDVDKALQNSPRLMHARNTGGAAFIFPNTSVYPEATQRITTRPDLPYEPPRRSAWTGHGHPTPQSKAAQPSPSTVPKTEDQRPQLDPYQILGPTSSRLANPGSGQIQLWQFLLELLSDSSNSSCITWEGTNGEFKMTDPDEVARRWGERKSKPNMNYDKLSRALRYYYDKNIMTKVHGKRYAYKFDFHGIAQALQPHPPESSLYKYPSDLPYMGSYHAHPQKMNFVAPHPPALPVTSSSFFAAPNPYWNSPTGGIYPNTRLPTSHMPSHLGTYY
An outline of the steps:
as §1

The target of experiment [5] is ELF1 (Homo sapiens, UniProt P32519 1-619). In short, it runs like this: as §1
Sequence of ELF1 (P32519 whole entry): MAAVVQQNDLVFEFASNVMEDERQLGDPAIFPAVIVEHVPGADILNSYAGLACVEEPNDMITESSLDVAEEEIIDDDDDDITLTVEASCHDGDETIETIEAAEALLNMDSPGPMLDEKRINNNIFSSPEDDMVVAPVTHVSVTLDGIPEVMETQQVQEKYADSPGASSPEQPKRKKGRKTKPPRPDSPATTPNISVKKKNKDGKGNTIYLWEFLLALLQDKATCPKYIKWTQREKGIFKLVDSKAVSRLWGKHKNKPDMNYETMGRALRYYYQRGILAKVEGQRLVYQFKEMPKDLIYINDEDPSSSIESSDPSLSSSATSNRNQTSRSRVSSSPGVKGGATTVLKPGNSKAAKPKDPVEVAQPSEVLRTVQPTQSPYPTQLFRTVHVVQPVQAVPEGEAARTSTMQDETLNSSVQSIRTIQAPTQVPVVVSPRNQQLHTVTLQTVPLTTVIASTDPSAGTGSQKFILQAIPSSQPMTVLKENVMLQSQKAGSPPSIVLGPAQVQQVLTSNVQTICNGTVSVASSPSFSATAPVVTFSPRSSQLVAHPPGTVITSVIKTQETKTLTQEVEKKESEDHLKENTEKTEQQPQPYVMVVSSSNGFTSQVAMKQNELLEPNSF
Experiment [6] concerns the target T5, EHF (Homo sapiens, UniProt Q9NZC4 1-300).
T5 sequence: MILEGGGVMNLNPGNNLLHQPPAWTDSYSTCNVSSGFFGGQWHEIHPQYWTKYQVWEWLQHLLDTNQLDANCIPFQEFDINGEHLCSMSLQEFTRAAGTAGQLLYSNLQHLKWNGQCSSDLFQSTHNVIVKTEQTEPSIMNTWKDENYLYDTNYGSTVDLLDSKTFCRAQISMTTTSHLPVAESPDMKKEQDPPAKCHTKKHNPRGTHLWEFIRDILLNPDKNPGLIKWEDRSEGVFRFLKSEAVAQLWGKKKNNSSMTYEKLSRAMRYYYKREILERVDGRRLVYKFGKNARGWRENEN
In short, it runs like this:
as §1

Experiment [7] has as its target SPI1 (Homo sapiens, UniProt P17947 1-270). An outline of the steps:
as §1

For experiment [8], the target named is SPIB (Homo sapiens, UniProt Q01892 1-262). An outline of the steps: as §1
Sequence of SPIB (Q01892 whole entry): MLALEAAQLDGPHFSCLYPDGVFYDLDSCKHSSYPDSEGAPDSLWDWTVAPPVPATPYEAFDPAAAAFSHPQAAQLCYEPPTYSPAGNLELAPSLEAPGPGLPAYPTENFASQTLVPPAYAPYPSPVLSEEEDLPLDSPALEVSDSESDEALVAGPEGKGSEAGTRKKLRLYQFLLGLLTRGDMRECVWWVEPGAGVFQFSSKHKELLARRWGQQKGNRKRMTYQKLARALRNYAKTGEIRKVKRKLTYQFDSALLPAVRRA
The target in experiment [9] is T6, ELK3 (Homo sapiens, UniProt P41970 1-407).
T6 sequence: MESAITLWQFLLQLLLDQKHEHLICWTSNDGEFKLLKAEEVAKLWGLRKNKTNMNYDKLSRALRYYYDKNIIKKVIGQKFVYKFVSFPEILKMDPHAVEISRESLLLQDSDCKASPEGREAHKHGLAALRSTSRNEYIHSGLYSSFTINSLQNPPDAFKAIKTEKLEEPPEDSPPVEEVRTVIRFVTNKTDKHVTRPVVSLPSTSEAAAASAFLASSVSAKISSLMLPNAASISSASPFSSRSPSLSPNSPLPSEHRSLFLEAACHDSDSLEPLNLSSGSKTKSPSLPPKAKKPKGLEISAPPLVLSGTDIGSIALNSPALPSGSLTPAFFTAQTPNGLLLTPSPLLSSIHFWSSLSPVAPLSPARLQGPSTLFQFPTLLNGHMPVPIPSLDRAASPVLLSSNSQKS
In short, it runs like this: as §1

The target in experiment [10] is T7, FEV (Homo sapiens, UniProt Q99581 1-238).
T7 sequence: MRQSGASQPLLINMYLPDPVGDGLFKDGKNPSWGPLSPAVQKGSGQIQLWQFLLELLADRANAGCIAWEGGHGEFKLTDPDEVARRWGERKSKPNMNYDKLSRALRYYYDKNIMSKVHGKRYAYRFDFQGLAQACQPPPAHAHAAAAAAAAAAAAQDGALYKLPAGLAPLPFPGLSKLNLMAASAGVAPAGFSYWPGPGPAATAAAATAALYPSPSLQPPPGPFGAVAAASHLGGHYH
An outline of the steps:
as §1

In experiment [11] the target is ETV5 (Homo sapiens, UniProt P41161 1-510). In short, it runs like this: as §1
Sequence of ETV5 (P41161 whole entry): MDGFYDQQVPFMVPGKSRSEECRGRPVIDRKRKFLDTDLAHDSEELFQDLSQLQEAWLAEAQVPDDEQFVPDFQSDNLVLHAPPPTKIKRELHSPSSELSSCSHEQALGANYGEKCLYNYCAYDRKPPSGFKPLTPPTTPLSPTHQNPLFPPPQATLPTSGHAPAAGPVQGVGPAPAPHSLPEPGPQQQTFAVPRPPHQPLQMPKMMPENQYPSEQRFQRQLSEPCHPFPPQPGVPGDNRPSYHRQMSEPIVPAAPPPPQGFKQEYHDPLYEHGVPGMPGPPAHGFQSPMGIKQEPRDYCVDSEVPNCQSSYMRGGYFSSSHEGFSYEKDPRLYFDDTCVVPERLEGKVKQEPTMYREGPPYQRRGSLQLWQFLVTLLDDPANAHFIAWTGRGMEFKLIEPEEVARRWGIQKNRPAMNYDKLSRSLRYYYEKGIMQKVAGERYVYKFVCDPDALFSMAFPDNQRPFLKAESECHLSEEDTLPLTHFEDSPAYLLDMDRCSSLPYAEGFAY
Experiment [12] concerns the target T8, SPIC (Homo sapiens, UniProt Q8N5J4 1-248).
T8 sequence: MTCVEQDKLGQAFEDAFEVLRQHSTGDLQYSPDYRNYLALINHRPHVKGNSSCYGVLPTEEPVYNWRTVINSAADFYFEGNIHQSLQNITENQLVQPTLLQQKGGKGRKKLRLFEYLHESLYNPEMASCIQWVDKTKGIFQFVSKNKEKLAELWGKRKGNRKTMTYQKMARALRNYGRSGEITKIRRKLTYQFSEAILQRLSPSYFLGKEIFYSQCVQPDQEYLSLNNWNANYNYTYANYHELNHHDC
In short, it runs like this: as §1

The target of experiment [13] is ELF4 (Homo sapiens, UniProt Q99607 1-663). An outline of the steps: as §1
Sequence of ELF4 (Q99607 whole entry): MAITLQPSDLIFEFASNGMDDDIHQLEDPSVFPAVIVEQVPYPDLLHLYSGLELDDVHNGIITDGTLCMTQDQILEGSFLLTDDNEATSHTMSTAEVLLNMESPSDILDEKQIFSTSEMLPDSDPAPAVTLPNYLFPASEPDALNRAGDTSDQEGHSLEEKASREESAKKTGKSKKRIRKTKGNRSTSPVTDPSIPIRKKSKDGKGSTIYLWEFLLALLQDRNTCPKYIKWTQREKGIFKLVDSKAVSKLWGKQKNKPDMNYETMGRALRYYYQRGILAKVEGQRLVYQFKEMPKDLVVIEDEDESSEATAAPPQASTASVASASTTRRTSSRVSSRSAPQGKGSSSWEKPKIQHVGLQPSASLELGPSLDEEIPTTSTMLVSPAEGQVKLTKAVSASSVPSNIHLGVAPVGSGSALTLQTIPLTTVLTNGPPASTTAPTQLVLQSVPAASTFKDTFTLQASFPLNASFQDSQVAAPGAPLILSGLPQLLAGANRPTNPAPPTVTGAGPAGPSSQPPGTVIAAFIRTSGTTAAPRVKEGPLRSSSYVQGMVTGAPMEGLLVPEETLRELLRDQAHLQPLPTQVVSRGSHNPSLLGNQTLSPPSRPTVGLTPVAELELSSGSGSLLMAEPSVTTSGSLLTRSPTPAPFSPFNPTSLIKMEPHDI
For experiment [14], the target named is T9, ELK4 (Homo sapiens, UniProt P28324-2 1-405).
T9 sequence: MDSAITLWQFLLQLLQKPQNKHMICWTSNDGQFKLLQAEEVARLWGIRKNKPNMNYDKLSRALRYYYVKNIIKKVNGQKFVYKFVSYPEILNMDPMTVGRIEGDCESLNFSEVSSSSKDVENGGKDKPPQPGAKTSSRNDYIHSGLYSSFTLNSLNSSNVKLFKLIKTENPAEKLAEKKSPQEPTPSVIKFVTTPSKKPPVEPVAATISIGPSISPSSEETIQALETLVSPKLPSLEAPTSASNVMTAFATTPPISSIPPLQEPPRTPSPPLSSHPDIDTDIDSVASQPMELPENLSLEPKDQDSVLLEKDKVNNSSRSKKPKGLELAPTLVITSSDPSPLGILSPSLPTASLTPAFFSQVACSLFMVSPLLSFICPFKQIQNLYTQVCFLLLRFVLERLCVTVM
In short, it runs like this:
as §1

For experiment [15], the target named is T10, ETV2 (Homo sapiens, UniProt O00321 1-342).
T10 sequence: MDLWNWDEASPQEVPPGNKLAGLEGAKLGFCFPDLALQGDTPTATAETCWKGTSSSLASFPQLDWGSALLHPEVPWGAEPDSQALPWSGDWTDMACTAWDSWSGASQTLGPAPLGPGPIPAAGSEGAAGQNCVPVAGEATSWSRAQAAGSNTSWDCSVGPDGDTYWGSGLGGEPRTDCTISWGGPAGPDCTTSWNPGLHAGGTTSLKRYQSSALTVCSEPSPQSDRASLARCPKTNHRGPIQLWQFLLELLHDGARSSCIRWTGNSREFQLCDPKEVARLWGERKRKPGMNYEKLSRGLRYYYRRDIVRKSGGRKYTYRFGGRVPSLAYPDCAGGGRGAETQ
In short, it runs like this: as §1

Experiment [16] addresses T11, ELF3 (Homo sapiens, UniProt P78545 1-371).
T11 sequence: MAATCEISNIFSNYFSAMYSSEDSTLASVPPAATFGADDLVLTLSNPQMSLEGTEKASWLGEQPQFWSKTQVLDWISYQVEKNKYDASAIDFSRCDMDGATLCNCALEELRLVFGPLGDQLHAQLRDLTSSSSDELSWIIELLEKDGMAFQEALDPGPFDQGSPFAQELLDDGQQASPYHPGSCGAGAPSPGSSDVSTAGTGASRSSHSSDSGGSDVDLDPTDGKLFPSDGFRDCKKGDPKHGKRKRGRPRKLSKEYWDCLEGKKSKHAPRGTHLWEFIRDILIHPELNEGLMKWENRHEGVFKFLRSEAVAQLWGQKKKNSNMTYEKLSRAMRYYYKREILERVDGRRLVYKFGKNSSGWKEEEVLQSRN
An outline of the steps:
as §1

The target of experiment [17] is ETV1 (Homo sapiens, UniProt P50549 1-477). In short, it runs like this:
as §1

Sequence of ETV1 (P50549 whole entry): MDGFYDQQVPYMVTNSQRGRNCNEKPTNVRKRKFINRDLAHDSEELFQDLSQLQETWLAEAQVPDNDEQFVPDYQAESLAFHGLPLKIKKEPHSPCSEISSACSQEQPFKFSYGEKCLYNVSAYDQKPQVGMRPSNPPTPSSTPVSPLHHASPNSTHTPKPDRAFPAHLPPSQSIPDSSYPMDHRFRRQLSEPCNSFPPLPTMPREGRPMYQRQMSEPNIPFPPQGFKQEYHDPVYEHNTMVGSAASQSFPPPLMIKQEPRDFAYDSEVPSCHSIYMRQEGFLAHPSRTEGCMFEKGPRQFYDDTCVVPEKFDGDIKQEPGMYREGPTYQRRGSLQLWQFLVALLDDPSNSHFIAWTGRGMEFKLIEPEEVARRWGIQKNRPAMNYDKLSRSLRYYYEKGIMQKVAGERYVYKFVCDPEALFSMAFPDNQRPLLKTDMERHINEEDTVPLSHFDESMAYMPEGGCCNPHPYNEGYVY

ACAAAC: the binding signal was 1.15 fold enrichment (6-mer frequency, TF over GST control) in [1]; 1.15 fold enrichment (6-mer frequency, TF over GST control) in [2]; 1.14 fold enrichment (6-mer frequency, TF over GST control) in [3]; 1.16 fold enrichment (6-mer frequency, TF over GST control) in [4]; 1.12 fold enrichment (6-mer frequency, TF over GST control) in [5]; 1.15 fold enrichment (6-mer frequency, TF over GST control) in experiment [6]. In addition, the binding signal was 1.11 fold enrichment (6-mer frequency, TF over GST control) in experiment [7]; 1.11 fold enrichment (6-mer frequency, TF over GST control) in experiment [8]; 1.17 fold enrichment (6-mer frequency, TF over GST control) in experiment [9]; 1.15 fold enrichment (6-mer frequency, TF over GST control) in experiment [10]; 1.08 fold enrichment (6-mer frequency, TF over GST control) in experiment [11]; 1.11 fold enrichment (6-mer frequency, TF over GST control) in [12]. In addition, the binding signal in [13] was 1.12 fold enrichment (6-mer frequency, TF over GST control); in experiment [14], 1.08 fold enrichment (6-mer frequency, TF over GST control); in experiment [15] it was 1.24 fold enrichment (6-mer frequency, TF over GST control); in experiment [16] it was 1.12 fold enrichment (6-mer frequency, TF over GST control); in [17], 1.12 fold enrichment (6-mer frequency, TF over GST control).
On to TGCCAC, for which the binding signal in experiment [1] was 1.21 fold enrichment (6-mer frequency, TF over GST control); in [2] it was 1.2 fold enrichment (6-mer frequency, TF over GST control); in experiment [3] it was 1.14 fold enrichment (6-mer frequency, TF over GST control); in [4], 1.26 fold enrichment (6-mer frequency, TF over GST control); in [5], 1.18 fold enrichment (6-mer frequency, TF over GST control); in experiment [6], 1.23 fold enrichment (6-mer frequency, TF over GST control). Further, the binding signal in experiment [7] is 1.21 fold enrichment (6-mer frequency, TF over GST control); in experiment [8], 1.13 fold enrichment (6-mer frequency, TF over GST control); in experiment [9] it was 1.23 fold enrichment (6-mer frequency, TF over GST control); in [10], 1.32 fold enrichment (6-mer frequency, TF over GST control); in experiment [11], 1.14 fold enrichment (6-mer frequency, TF over GST control); in [12], 1.19 fold enrichment (6-mer frequency, TF over GST control). The binding signal in experiment [13] is 1.26 fold enrichment (6-mer frequency, TF over GST control); in experiment [14], 1.42 fold enrichment (6-mer frequency, TF over GST control); in [15] it was 1.14 fold enrichment (6-mer frequency, TF over GST control); in experiment [16], 1.44 fold enrichment (6-mer frequency, TF over GST control); in [17], 1.26 fold enrichment (6-mer frequency, TF over GST control).

For the origin of these results see article PMC7862700, “An all-to-all approach to the identification of sequence-specific readers for epigenetic DNA modifications on cytosine”.
